# Assay results: PubChem BioAssay (NCI)
# About 83,000 compounds went through this panel and 20% of them were active in at least one assay; those are over-represented in the sample as a whole.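 The test compound was applied at a single concentration to cells in 96-well plates for 48 hours, and percent growth was recorded.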 Values without a mark were called inactive. Calls of active or inactive are those of the source. How the source made its calls: active means growth percent below 10; inactive means the rest.
# Tested on: SN12C renal
# Experiment: NCI-60 one-dose screen, 48 h (100 = growth as untreated, 0 = no growth, -100 = all killed)
# Conditions: 10 µM unless noted
row,SMILES,growth
1,CCc1cc2c(cc1Cl)nc1c(=O)[nH]c(=O)nc-1n2CCOCC(C)(C)C,79.8%
2,Cc1cc(=O)[nH]c(O)c1C#N,102%
3,CC1(C)CC[C@]23CC[C@]4(C)[C@H](CC[C@@H]5[C@@]6(C)CC[C@H](NCO)C(C)(C)[C@@H]6CC[C@]54C)[C@H]2[C@H]1OC3,43.3%
4,CC(C)[C@H]1c2[nH]c3ccccc3c2C[C@H]2C(=O)N(CCCCCCC(=O)NO)CC(=O)N12,90.2%
5,Cn1cc(-c2nc(N)nnc2-c2c[nH]c3ccc(Br)cc23)c2cc(F)ccc21,102%
6,CCCCCCCCCCCC(=O)NC(C)(C)C(=O)N1CCCC1C(=O)NC(C)(C)C(=O)NC(C)(C)C(=O)N1CCCC1C(=O)NC(C)(C)C(=O)NC(C)(C)C(=O)N1CCCC1C(=O)NC(C)C(=O)NCCC(=O)NC(C)C(=O)NC(C)(C)C(=O)NC(C)(C)C(=O)NC(C)(C)C(=O)NCCC(=O)NC(C)(C)C(=O)NC(C)(C)C(=O)NC(C)(C)C(=O)NC(C)C(=O)NCCC(=O)O (stereo not given),-94% (active)
7,CN1CCN(c2ccc(Nc3nc(NCCNC(=O)c4ccccc4)c4sccc4n3)cc2)CC1,74%
8,Cc1[nH]c(C(=O)Nc2ccccc2OCc2cccc(C(=O)NCCN)c2)cc1Cl,93.9%
9,CCCc1[nH]c(-c2cc(N)ccc2Cl)c2c1C(=O)CCCC2,92.1%
10,O=C(Nc1ccc(N=Cc2c(O)[nH]c3ccccc23)cc1)Nc1ccc(S(=O)(=O)Nc2ncccn2)cc1,98.8%
11,CC1=Cc2ccccc2OC12C=Cc1ccccc1O2 (stereo not given),102%
12,NS(=O)(=O)c1ccc(CCn2c(-c3ccc(C(=O)O)cc3)nc(-c3ccccc3)c2-c2ccccc2)cc1,101%
13,COc1ccc(/C=N\NC(=O)c2cnn(CC(O)c3ccccc3)c2N)cc1OCc1ccc(Cl)cc1 (stereo not given),84.4%
14,CNc1sc(S(=O)(=O)NC)nc1S(=O)(=O)c1ccc(C)cc1,101%
15,C=C(C)[C@@H]1CC[C@]2(C(=O)N3CCN(C)CC3)CC[C@]3(C)[C@H](CC[C@@H]4[C@@]5(C)CC[C@H](OP(=O)(OCC)OCC)C(C)(C)[C@@H]5CC[C@]43C)[C@@H]12,84.7%
16,NS(=O)(=O)c1ccc(Nc2nc(Nc3ccccc3)nc(N3N=C(c4ccc(Cl)cc4)CC3c3ccc(Cl)cc3)n2)cc1 (stereo not given),40.2%
17,COc1cc(C(C)=C(c2ccc(OCCN(C)C)cc2)c2ccc(OCCN(C)C)cc2)ccc1F,101%
18,CN1CCN(c2ccc(Nc3nc(NCCCNS(=O)(=O)c4ccc(F)cc4)c4sccc4n3)cc2)CC1,82%
19,CCOC(=O)c1c(NC(=O)c2ccc(C(F)(F)F)cc2)sc2c(CN3CCN(C)CC3)c(O)ccc12,-75.7% (active)
20,CC(O)c1cccc(/C(N)=N/C(N)=N/c2nc3ccccc3s2)c1 (stereo not given),86.9%

row,SMILES,growth
1,C#Cc1cc(C(=O)Nc2ccc(CNCCN3CCOCC3)c(C(F)(F)F)c2)ccc1C,93.5%
2,COc1ccc(/C=N/NC(=O)CSc2nc(-c3cnccn3)cc(-c3cccs3)c2C#N)cc1,64%
3,Cn1cc(-c2nnc(N)nc2-c2c[nH]c3ccc(Br)cc23)c2cc(Br)ccc21,110%
4,COc1ccc2[nH]cc(-c3nc(N)nnc3-c3cn(C)c4ccc(Br)cc34)c2c1,42.6%
5,C#CCN(C)CCCOc1ccc(NCc2ccc(C(=O)NO)cc2)cc1Cl,37.8%
6,CCN(CC)c1ccc(/C=N/NC(=O)c2ccc(NS(C)(=O)=O)cc2)c(O)c1,31.4%
7,O=C(CCCCCCN1CC(=O)N2[C@@H](c3ccc(Cl)s3)c3[nH]c4ccccc4c3C[C@H]2C1=O)NO,72.7%
8,CC1(C)CC[C@]23CC[C@]4(C)[C@H](CC[C@@H]5[C@@]6(C)CC[C@H](N)C(C)(C)[C@@H]6CC[C@]54C)[C@H]2[C@H]1OC3,79.1%
9,Cc1ccc(S(=O)(=O)NCCCNc2nc(Nc3ccc(N4CCN(C)CC4)cc3)nc3ccsc23)cc1,58.3%
10,N#Cc1nc(-c2ccccc2)oc1N1CCC(C2(C(F)(F)F)N=N2)CC1,119%
11,O=C(CCCCCCN1CC(=O)N2[C@@H](c3cccs3)c3[nH]c4ccccc4c3C[C@H]2C1=O)NO,93.8%
12,O=C(CCCCCCNC(=O)C(O)(O)C(F)(F)F)Nc1nc2ccccc2s1,10.8%
13,CNC(=O)c1cc(Oc2ccc3c(c2)sc2nc(-c4ccc(N(C)C)cc4)cn23)ccn1,43%
14,CC1=C(C)C(=O)C(Nc2cccc(C)c2)=C(Br)C1=O,96.9%
15,CC(=C(c1ccc(OCCCN(C)C)cc1)c1ccc(OCCCN(C)C)cc1)c1ccc(Cl)cc1,85.5%
16,COc1cc(C(=O)c2cc(C(C)=O)c3cccc(C)n23)cc(OC)c1OC,45.3%
17,C#Cc1nc(/C=C/CCCCCCC(=O)NO)cs1,90.3%
18,CCCCCc1ccc(S(=O)(=O)Nc2cc(-c3csc(N)n3)ccc2OC)cc1,89.2%
19,CCCc1cc2cc(-n3nc(CC)c4c3CC(C)(C)CC4=O)cc(NC3CCC(O)CC3)c2c(=O)[nH]1 (stereo not given),7.81% (active)
20,Cc1ccc(-c2cc3nc(C(Cl)Cl)nc(-c4ccc(S(=O)(=O)N(C)C)cc4)n3n2)cc1,50.7%
